Laboratory results: PubChem BioAssay AID1851 (National Center for Advancing Translational Sciences (NCATS), 2009)
About 4,000 (25%) of roughly 16,000 compounds were called active. Another 26% or so got no clear call; they are omitted. The list is a sample of the results. Unmarked numbers belong to inactive results. Calls follow the shape of the dose curve; as a rule, active = well fitted curve in the direction sought with a large enough effect; inconclusive = small, poorly fitted or top-dose-only effect, or effect the other way; inactive = no such curve, though single readings can be large or run the other way.
% is scaled to controls: 0 for no effect and ±100 for the full control effect.

What follows are compounds tested against Cytochrome P450 2C9 (Homo sapiens) (UniProt P11712) (assay: Cytochrome panel assay with activity outcomes). Details: recombinant CYP, pro-luciferin dealkylation, luminescence, p450-cyp2c9; series mostly up to 57.1 µM.
Cytochrome P450 2C9 (Homo sapiens), sequence (P11712 whole entry, looked up): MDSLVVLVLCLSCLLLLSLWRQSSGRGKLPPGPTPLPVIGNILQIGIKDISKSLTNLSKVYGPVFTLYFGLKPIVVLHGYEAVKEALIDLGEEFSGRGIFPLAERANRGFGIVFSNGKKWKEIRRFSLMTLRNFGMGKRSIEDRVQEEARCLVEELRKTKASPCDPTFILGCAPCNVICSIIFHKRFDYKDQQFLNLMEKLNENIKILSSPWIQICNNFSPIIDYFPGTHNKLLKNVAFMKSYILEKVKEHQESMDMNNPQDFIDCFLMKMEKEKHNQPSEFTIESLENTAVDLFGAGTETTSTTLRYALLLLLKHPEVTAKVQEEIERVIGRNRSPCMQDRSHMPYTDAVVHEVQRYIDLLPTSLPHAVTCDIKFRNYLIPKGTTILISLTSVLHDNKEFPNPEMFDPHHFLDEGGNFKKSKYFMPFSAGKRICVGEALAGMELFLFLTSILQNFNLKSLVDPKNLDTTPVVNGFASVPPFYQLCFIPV
With `[N-]=[N+]=Nc1ccc(C(=O)CSC[C@@H](NC(=O)CC[C@@H](N)C(=O)O)C(=O)NCC(=O)O)cc1` the AC50 was “inactive”. Work on `CN(C)C(=O)c1ccc(-c2nc(NCc3cccnc3)c3ccccc3n2)cc1` yielded an activity, negative = inhibition of 8.86% [at 2.29 µM]. For `O=C(Nc1cccc(F)c1)N1CCC2(CCNCC2)CC1`, the AC50 was “inactive”. In the case of `O=S(=O)(c1ccccc1)N1CCC2(CC1)CN(c1ncccn1)C2`, the AC50 is reported as “inactive”. `CN(C)c1ccc(-c2ccc3ncnc(NCc4ccccc4)c3c2)cc1` gave an activity, negative = inhibition of -24.6% [at 2.29 µM]. With `O=C(c1ccc(Cl)c(Cl)c1)c1cc(-c2ccccn2)c(N2CCOCC2)s1` the AC50 was 5.01 µM (active). For `COc1cccc(CNc2ccc3nc(-c4ccc(N)cc4)c(OC)n3n2)c1`, the AC50 was “inactive”. For `CCN1C(=O)[C@H]2[C@H]3[C@H](O)[C@H](O)C/C(=N/OCC[C@H]4C=C[C@H](OC(C)=O)[C@@H](COC(C)=O)O4)[C@@H]3CC[C@@H]2C1=O`, the activity, negative = inhibition was -15% [at 11.4 µM]. With `COc1cc(C(=O)NC(=S)Nc2ccc3oc(=O)ccc3c2)cc(OC)c1OC` the AC50 was “inactive”. In the case of `Nc1ncnc2c1ncn2CCCCC(=O)O`, the activity, negative = inhibition is reported as 9.41% [at 11.4 µM]. In the case of `O=c1c(-c2ccc(F)cc2)nc2cnc(N3CCOCC3)nc2n1C1CC1`, the AC50 is reported as “inactive”. With `CCCC[C@@H]1C[C@H]1C(NC(=O)c1cccnc1)c1ccc(Cl)cc1` (stereo partly drawn) the AC50 was 12.6 µM (active). For `CC(=O)OC[C@@H]1O[C@H](CCON=C(C)C)C=C[C@@H]1OC(C)=O`, the activity, negative = inhibition was 3.94% [at 11.4 µM]. With `CS(=O)(=O)Nc1cccc(-c2ccc3ncnc(Nc4ccccc4)c3c2)c1` the activity, negative = inhibition was -12.6% [at 2.29 µM]. For `COCCn1c(=O)c(-c2cccs2)nc2cnc(N3CCNCC3)nc21`, the AC50 was 2 µM (active). For `CCOc1cccc(OCCCNCCCOC)c1`, the AC50 was “inactive”. For `CCOC(=O)N1CCN(c2nc(-c3cccs3)cc(C(F)(F)F)n2)CC1`, the AC50 was 1.58 µM (active). `CCOC(=O)CC1NC(=O)c2ccccc21` (stereo not drawn) was tested, and the AC50 was “inactive”. `Cc1ccc(C(=O)Cn2nnc3c(sc4nc5c(c(-c6ccccc6)c43)CCC5)c2=O)cc1` was tested, and the AC50 was 3.55 µM (active). `Cc1ccc(S(=O)(=O)N(C)CC(=O)O/N=C(\N)c2ccccn2)cc1` was tested, and the AC50 was “inactive”. For `COc1ccc(C(=O)N2CCC3(CCCN(Cc4ccccc4OC)C3)CC2)cc1`, the AC50 was “inactive”. In the case of `Cn1c(OCc2ccc3c(c2)OCO3)nc2c1c(=O)n(Cc1ccc(Cl)c(Cl)c1)c(=O)n2C`, the AC50 is reported as 2.51 µM (active). `COCCn1c(=S)[nH]c2cc(C(=O)NC(C)C)ccc2c1=O` was tested, and the AC50 was “inactive”. With `O=C(O)CSCCc1ccccc1` the activity, negative = inhibition was 29.1% [at 11.4 µM]. In the case of `CCCOc1ccc(C(=O)NNC(=S)NC(=O)c2cc(-c3ccccc3)nc3ccccc23)cc1`, the AC50 is reported as 2.51 µM (active). For `CCOC(=O)C1CCCN(C(=O)CCCOc2cc(=O)n(C)c3ccccc23)C1` (stereo not drawn), the AC50 was “inactive”. For `COc1cccc(/C=N/NC(=O)C(=O)NCc2cccnc2)c1`, the AC50 was 22.4 µM (active). For `CCNc1ncc2nc(-c3cccs3)c(=O)n(Cc3cccc(OC)c3)c2n1`, the AC50 was “inactive”. With `C/C=C\C[C@H](C)[C@H](O)[C@H]1C(=O)N[C@@H](CC)C(=O)N(C)CC(=O)N(C)[C@@H](CC(C)C)C(=O)N[C@@H](C(C)C)C(=O)N(C)[C@@H](CC(C)C)C(=O)N[C@@H](C)C(=O)N[C@@H](C)C(=O)N(C)[C@@H](CC(C)C)C(=O)N(C)[C@@H](CC(C)C)C(=O)N(C)[C@@H](C(C)C)C(=O)N1C` the AC50 was “inactive”. In the case of `O=C(O)CCCCCNC(=O)c1ccccc1Br`, the AC50 is reported as “inactive”. In the case of `O=S(=O)(c1ccccc1)N1CCC2(CCCN(c3ccccn3)C2)CC1`, the AC50 is reported as 1 µM (active). Compound `CNc1ncncc1-c1ccc(C(=O)N(C)C)cc1` has an activity, negative = inhibition of -6.73% [at 2.29 µM]. With `COC(=O)c1sccc1NC(=O)c1cc(-c2ccc(C)cc2C)nc2ccccc12` the AC50 was 2.24 µM (active). For `COc1cccc(Cn2c(=O)c(CCc3ccccc3)nc3cnc(OC)nc32)c1`, the AC50 was 6.31 µM (active). `COc1ccc(NC(=O)N2CCCC3(CCN(C(=O)c4ccco4)CC3)C2)cc1` was tested, and the AC50 was “inactive”. `CCOc1ncnc2c1oc1nc(CC(C)C)c3c(c12)CC(C)(C)OC3` was tested, and the AC50 was 20 µM (active). `COc1cc(NS(=O)(=O)c2ccc(N)cc2)ncn1` was tested, and the AC50 was “inactive”. With `COC(=O)Nc1nc2ccc(Sc3ccccc3)cc2[nH]1` the AC50 was “inactive”. `O=C(O)[C@H]1C[C@H](C(=O)O)N1` was tested, and the AC50 was “inactive”. `CN1CCc2cc(Cl)c(O)cc2[C@@H](c2ccccc2)C1` was tested, and the AC50 was “inactive”. In the case of `CCOC(=O)c1sc(NC(=O)CSc2n[nH]c(-c3ccc(Cl)cc3Cl)n2)c(C#N)c1C`, the AC50 is reported as 1.26 µM (active). `Cc1cc(NC(=O)C2CCCC2)n(-c2nc3ccccc3[nH]2)n1` was tested, and the AC50 was 3.98 µM (active). For `Cc1ccc(NC(=O)Cn2cnc3c(cnn3C(C)(C)C)c2=O)cc1`, the AC50 was 10 µM (active). In the case of `C[C@@]1(C(NC(=O)c2ccc(-c3ccccc3)cc2)c2ccc(Cl)cc2)C[C@H]1C1CCCCC1` (stereo partly drawn), the AC50 is reported as “inactive”. `Cc1cc(C(C)(C)C)c(OCCCN2CCOCC2)c(C(C)(C)C)c1` gave an activity, negative = inhibition of -0.273% [at 11.4 µM]. `O[C@@H](c1ccccc1)C1CCN(CCc2ccccc2)CC1` was tested, and the AC50 was “inactive”. For `O=C(N/N=C\c1cn(-c2ccccc2)nc1-c1ccccc1)c1ccc(Br)o1`, the AC50 was 1.58 µM (active). In the case of `Cc1ccccc1Cn1cnc2c(cnn2C(C)(C)C)c1=O`, the AC50 is reported as 15.8 µM (active). With `COC(=O)c1sc2ncccc2c1OCc1c(Cl)cccc1Cl` the AC50 was 1.78 µM (active). With `FC(F)(F)c1ccccc1-c1nc(NC2CC2)c2ccccc2n1` the activity, negative = inhibition was 12.1% [at 2.29 µM]. For `CCOC(=O)C1C(=O)NC(C)C1c1ccccc1` (stereo not drawn), the AC50 was “inactive”. `c1cncc(-c2cc(-c3cc(-c4cccnc4)n[nH]3)[nH]n2)c1` showed an activity, negative = inhibition of 8.46% [at 11.4 µM]. For `O=C(Nc1cccc(F)c1)N1CCC2(CC1)CCN(C(=O)c1cnccn1)CC2`, the AC50 was “inactive”. Compound `Cc1ccc(S(=O)(=O)N[C@H]2COC(=O)C/C=C\[C@@H](C)[C@H](NS(=O)(=O)c3ccc(C)cc3)COC(=O)C/C=C\[C@H]2C)cc1` has an activity, negative = inhibition of 0.307% [at 11.4 µM]. With `CN(C(=O)c1c(O)c2ccccc2n(C)c1=O)c1ccccc1` the AC50 was “inactive”. Work on `OC[C@@H]1O[C@H](n2cnc3c(/C=C(\O)c4ccccc4)ncnc32)[C@H](O)[C@@H]1O` yielded an activity, negative = inhibition of 0.392% [at 11.4 µM]. With `Cc1ccc(S(=O)(=O)N(CCCN2CCCC2=O)Cc2cc3c(C)ccc(C)c3[nH]c2=O)cc1` the AC50 was 3.16 µM (active). `CCN(CC)CCOC(=O)C(c1ccccc1)c1ccccc1` was tested, and the activity, negative = inhibition was -4.53% [at 25.6 µM]. `Cc1cnc(CNc2cc(-c3ccccc3C)ncn2)cn1` gave an activity, negative = inhibition of -11.2% [at 2.29 µM]. For `CC(=O)Nc1ccc2c(c1)C(=Nc1ccc(C(=O)O)cc1)c1ccccc1-2`, the activity, negative = inhibition was 16.5% [at 11.4 µM]. With `COC(=O)C1=C(C)OC(N)=C(C#N)C1C1CCCCC1` (stereo not drawn) the AC50 was 10 µM (active). For `O=C(c1ccccc1)c1nn(-c2ccccc2)c(=O)cc1C(F)(F)F`, the AC50 was 10 µM (active). With `O=C1C2Sc3[nH]c(=O)sc3C(c3ccccc3)C2C(=O)N1c1ccc(Cl)cc1` (stereo not drawn) the AC50 was 8.91 µM (active).
